# High-throughput results (PubChem BioAssay)
# In the library only some 9.9% were active in any assay of this set; here they are far more common.
# MCF10A rerep = inducers of DNA re-replication in MCF 10A breast cells; MCF 10A DNA re-replication, Hoechst nuclear intensity, 48 h; Potency, µM (top dose mostly 46.1 µM), for inactives: at the highest dose activity, positive = re-replication, most hits filed as activators; hit rate 2.9% among 350,000; further: potency means the concentration at half of the fitted maximal effect; % of control where 0% means no effect; nearly all actives have a fitted effect of over 50% in size
# SW480 rereplic = DNA re-replication induction in SW480 cells; SW480 DNA re-replication, Hoechst DNA content imaging, 48 h; Potency, µM (titrated, usually from 46.1 µM), inactives show top-dose re-replication activation, hits mostly activators; hit rate 1.8% among 340,000; AID 624297; further: potency means the concentration at half of the fitted maximal effect; % of control where 0% means no effect; nearly all actives have a fitted effect of over 55% in size
#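 Compounds, transferred as 23 nL by pin tool, were incubated with cells for 48 hr; DNA content per nucleus was then quantified by Hoechst staining and fluorescence plate imaging.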
# IL-1B inflam inh = inhibitors of inflammasome signaling (IL-1 beta secretion); activity change, % at 57.5 µM; THP-1 LPS/ATP IL-1B secretion, AlphaLISA, 16 h; active compounds read low; hit rate 4.7% among 360,000; in the data active means activity change below about -50%; inconclusive means mostly about -30% to -49%; further: on the % scale 0 is the no-effect control and ±100 the full control effect
#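 THP-1 cells pretreated 1 hr with compounds (up to 57.5 uM final), then stimulated with LPS (250 ng/mL final) plus ATP (1.25 mM final); secreted IL-1B measured by AlphaLISA after 16 hr, decreased signal indicating inhibition.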
# KB-3-1 tox = KB-3-1 parental cell cytotoxicity. AID 1347075. hit rate 1.4% among 400,000. KB-3-1 viability, CellTiter-Glo ATP luminescence, 72 h. Potency, µM (highest dose often 46.1 µM), actives largely listed as cytotoxic; further: potency means the concentration at half of the fitted maximal effect; on the % scale 0 is the no-effect control and ±100 the full control effect; nearly all actives have a fitted effect of over 60% in size
#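 Cytotoxicity measured as CellTiter-Glo luminescence after 72 h at 37 C. Compound titrations were pinned onto drug-naive KB-3-1 parental adenocarcinoma cells grown in DMEM with 10% FBS, and normalized data fitted to concentration-response curves.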
# KB-V1 MDR tox = KB-V1 MDR subline cytotoxicity; Potency, µM (top dose mostly 46.1 µM), usual class: cytotoxic; hit rate 3.4% among 400,000; KB-V1 MDR cells viability, CellTiter-Glo, 72 h; further: potency means the concentration at half of the fitted maximal effect; on the % scale 0 is the no-effect control and ±100 the full control effect; nearly all actives have a fitted effect of over 60% in size
#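 KB-V1, DMEM (no phenol red) + 10% FBS; cpd pin-transferred, titration series; 72 h, 37 degrees C; CellTiter-Glo, luminescence. Data normalized, curve-fit.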
# An asterisk follows results filed as active; i = inactive; ? = inconclusive; · = not tested or not shown; ! = not confirmed by another sample; [ ] = remark or other dose. Unless noted, the call rests on the fitted dose curve; in most records, active means well fitted curve in the direction sought with a large enough effect; inconclusive means small, poorly fitted or top-dose-only effect, or another doubt; inactive means no such curve, though single readings can be large; an effect the other way counts as inactive or inconclusive.
SMILES,MCF10A rerep,SW480 rereplic,IL-1B inflam inh,KB-3-1 tox,KB-V1 MDR tox
CN(C)C(=O)CNC(=O)CN1C(=O)NC2(CCCc3sccc32)C1=O (stereo unspecified),-3%,1%,-65*,i,i
COc1ccccc1CN1CCN(C(=O)c2cccc3ccccc23)CC1,-8%,-5%,-11,i,i
O=S(=O)(c1ccc(N2CCN(Cc3ccccc3)CC2)nc1)N1CCCC1,22%,-4%,4,?,?
Cc1[nH]n(-c2ccccc2)c(=O)c1/C=N/NC(=O)c1cccc(F)c1,13%,?,73,?,?
CCCn1nc(NC(=O)c2ccco2)c2cc3cc(C)ccc3nc21,0%,18µM*,0,i,i
Cc1nn(C)c(C)c1NC(=O)CCl,-5%,5%,?,12µM*,i
CC(C)CCCCCCNC(=S)Nc1ccc(S(=O)(=O)N2CCOCC2)cc1,13µM*,?,-82*,?,8.2µM*
Cc1ccccc1NC(=O)c1sc2nc(-c3ccncc3)ccc2c1N,·,·,·,i,i
Cc1cc(C(=O)Nc2c(C)nn(Cc3ccccc3Cl)c2C)no1,3%,-2%,42,i,21µM*
CC1(C)SC(=S)N(/N=C/c2ccc(O)cc2)C1N(O)C(=O)Nc1ccc([N+](=O)[O-])cc1 (stereo unspecified),17%,5%,-6,?,i
Cc1cc(NC(=O)Nc2ccc(F)c(Cl)c2)no1,12%,-1%,-24,i,i
CN1CCN(C(CNC(=O)c2ccccc2)c2ccc3c(c2)OCO3)CC1 (stereo unspecified),·,·,·,i,i
COc1ccc(C2Nc3ccccc3C(=O)N2Cc2ccco2)cc1OC (stereo unspecified),·,·,·,?,i
O=C(NC1CCCCC1)N1CCCC(c2nc3ccccc3[nH]2)C1 (stereo unspecified),-5%,-1%,0,i,21µM*
CCN(CC)S(=O)(=O)c1ccc(N2CCOCC2)c(NC(=O)c2cc(C)cc(C)c2)c1,12%,9%,-51*,i,i
CCOc1ccccc1C(=O)Nc1cccc(-c2ccc(N3CCOCC3)nn2)c1,26%,1%,-62*,i,?
Cc1ccc(Nc2nc(N/N=C/c3c[nH]c4ccccc34)nc(N3CCOCC3)n2)cc1,?,13µM*,-67*,i,?
CCOC(=O)CNC(=S)N1CCn2c(nc3ccccc32)C1,9%,-35%,6,i,i
O=C(CSc1nc2c(cnn2-c2ccc(F)cc2)c(=O)[nH]1)N1CCOCC1,5%,-5%,1,i,i
Cn1c(SCC(=O)NC2CCCC2)nnc1-c1ccncc1,-2%,-1%,20,i,i
c1ccc(CSc2nc3ccccc3[nH]2)cc1,4%,-1%,-1,i,i
Cc1c(Cl)cccc1NC(=O)C(=O)NCCc1csc(-c2cccc(F)c2)n1,·,·,·,i,i
O=C(NCCCc1ccccc1)c1cccc(Br)c1,-1%,-8%,?,i,i
Cc1nc(SCC(=O)OC(C)(C)C)c2c3c(sc2n1)CCCC3,·,·,·,i,i
O=C(Nc1ccc(Cl)cc1)Nc1nnc(SCc2ccccc2)s1,0%,-5%,-17,i,i
CCOC1=C2[C@@H](CN(S(=O)(=O)c3ccc(C)cc3)[C@H]2c2cccc3ccccc23)[C@H]2C(=O)N(C3CCCCC3)C(=O)[C@H]2C1,·,·,19,i,i
CCOC(=O)[C@@H](C)N(Cc1ccc(OC)cc1)S(=O)(=O)N(Cc1ccccc1)[C@H](C(=O)OC)C(C)C,?,2%,17,?,9.2µM*!
